The values that follow come from publication PMC10668032, “Altered binding affinity of SIX1-Q177R correlates with enhanced WNT5A and WNT pathway effector expression in Wilms tumor”.

The full ranking holds about 33,000 sequences; the median of “e-score” is about -0.05, and the highest 2% start at about 0.38. The full list was thinned out, with the highest values kept by preference.

For the assay, the target named is T1, SIX1-Q177R homeodomain (human, UniProt Q15475 108-198, Q177R).
T1 sequence: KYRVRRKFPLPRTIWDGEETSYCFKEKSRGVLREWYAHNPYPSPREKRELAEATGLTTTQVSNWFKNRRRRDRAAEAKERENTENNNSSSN
Description: universal protein binding microarray; Universal all-10-mer PBM (8x60K, AMADID 030236), 300 nM GST-tagged protein, Alexa Fluor 488 anti-GST; buffer, salt, pH and temperature not stated (as in Berger); high values mean tight binding. As to conditions: protein: ivt; tags: N-terminal GST; dsDNA, one strand shown. In a few lines:
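Homeodomains carrying a GST tag were produced by in vitro transcription/translation, then quantified by anti-GST western blot against a recombinant GST standard curve. Duplicate applications at 300 nM final concentration were made to universal 'all 10-mer' protein binding microarrays in 8×60K format. The Universal PBM Analysis Suite was used to express binding as 8-mer E-scores.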
Consider CACTCTCG, for which the binding signal stood at 0.288 ± 0.0157 E-score.

As to CACACCGG, the binding signal was found to be 0.418 ± 0.0186 E-score.

With ACACTGCC, the binding signal came to 0.429 ± 0.0024 E-score.

AGAAAACA: the binding signal is 0.192 ± 0.0184 E-score.

For CACTAGGC, the binding signal came to 0.221 ± 0.00293 E-score.

As for ACTAGGAG, the binding signal is 0.219 ± 0.0299 E-score.

In the case of CACGGGTA, the binding signal was 0.291 ± 0.0126 E-score.

For CGTTTACA, the binding signal worked out at 0.154 ± 0.0251 E-score.

With CACCCTGC, the binding signal stood at 0.293 ± 0.0291 E-score.

Turning to ACGAACAC, the binding signal turned out to be 0.3992 ± 0.00182 E-score.

For AACACACA, the binding signal was determined as 0.262 ± 0.0517 E-score.

As for AAGTGTCT, the binding signal is 0.346 ± 0.0141 E-score.

GCATACAC: the binding signal came out at 0.406 ± 0.00565 E-score.

As to ACACCACT, the binding signal was determined as 0.4835 ± 0.00239 E-score.

On to CTCCCGGC, for which the binding signal amounted to 0.152 ± 0.0261 E-score.

GGTATACA: the binding signal is 0.269 ± 0.00593 E-score.

Consider CTCCCCAA, for which the binding signal was 0.28 ± 0.0223 E-score.

AGCACCAC: the binding signal is 0.272 ± 0.00962 E-score.

As for CACCATGA, the binding signal was determined as 0.289 ± 0.0156 E-score.

For CACCTGAG, the binding signal stood at 0.183 ± 0.0139 E-score.

Consider AACACGCT, for which the binding signal amounted to 0.379 ± 0.00919 E-score.

With CTGGAAAC, the binding signal was 0.178 ± 0.0277 E-score.

Turning to CACAGCTA, the binding signal is 0.177 ± 0.0139 E-score.

Consider CGATACAC, for which the binding signal was found to be 0.402 ± 0.0188 E-score.

Regarding CTTGTACA, the binding signal is 0.154 ± 0.0493 E-score.

Consider GACACCTA, for which the binding signal was found to be 0.463 ± 0.00697 E-score.

Turning to GGGTACAA, the binding signal was 0.17 ± 0.0208 E-score.

Consider ACACCATG, for which the binding signal came out at 0.4696 ± 0.00232 E-score.

CCCCCAAG: the binding signal stood at 0.227 ± 0.0377 E-score.

With AAAACACT, the binding signal came to 0.301 ± 0.0568 E-score.

Regarding CGGTGCGA, the binding signal worked out at 0.155 ± 0.0742 E-score.

On to CAACAACA, for which the binding signal amounted to 0.195 ± 0.00619 E-score.

Take AGTGCGGA: the binding signal was determined as 0.161 ± 0.0458 E-score.

Consider GTGTTCTA, for which the binding signal stood at 0.392 ± 0.00814 E-score.

ATGGTATC: the binding signal worked out at 0.3344 ± 0.0022 E-score.

As for CACTCGAG, the binding signal came to 0.172 ± 0.0369 E-score.

Take CACACTAG: the binding signal turned out to be 0.25 ± 0.0068 E-score.

For CAGCACCC, the binding signal is 0.188 ± 0.00201 E-score.

Consider CGTGACCC, for which the binding signal came to 0.211 ± 0.0247 E-score.

In the case of ACACTCCT, the binding signal was 0.391 ± 0.0158 E-score.

Consider CCCCAGGA, for which the binding signal turned out to be 0.173 ± 0.00623 E-score.

As for CACGAGAC, the binding signal was 0.154 ± 0.0312 E-score.

In the case of TACCCGTA, the binding signal is 0.168 ± 0.00327 E-score.

On to CTGACACA, for which the binding signal stood at 0.297 ± 0.0288 E-score.

Consider CACCGTGA, for which the binding signal came to 0.277 E-score.

As for GGGTAATA, the binding signal came to 0.264 ± 0.00387 E-score.

As for CGGTGACA, the binding signal was 0.248 ± 0.0377 E-score.

With GCGTGTAA, the binding signal amounted to 0.441 ± 0.0209 E-score.

CCTGACAC: the binding signal came out at 0.452 ± 0.00834 E-score.

Consider CCACGGGG, for which the binding signal was 0.194 ± 0.0115 E-score.

In the case of ACCTTCCT, the binding signal came out at 0.264 ± 0.0494 E-score.

For ACTGGTGC, the binding signal amounted to 0.297 ± 0.00607 E-score.

For the sequence GGGTCAGA, the binding signal came out at 0.196 ± 0.0143 E-score.

Turning to ACGAGGTG, the binding signal turned out to be 0.251 ± 0.0125 E-score.

Regarding ATACCCGA, the binding signal amounted to 0.241 ± 0.0123 E-score.

With ATACACCC, the binding signal was determined as 0.46 ± 0.00688 E-score.

As to GGCACACC, the binding signal was 0.351 ± 0.0301 E-score.

Regarding CACACCTA, the binding signal is 0.333 ± 0.00896 E-score.

Turning to ACACGGCG, the binding signal was 0.359 ± 0.00453 E-score.

On to CTATAACA, for which the binding signal came to 0.228 ± 0.0138 E-score.

Regarding ACACGACC, the binding signal was 0.4169 ± 0.00152 E-score.

In the case of CCTACACG, the binding signal was 0.398 ± 0.0115 E-score.

As for ACTCTCCC, the binding signal was determined as 0.163 ± 0.0151 E-score.

Regarding CCGTGTAG, the binding signal stood at 0.4463 ± 0.00194 E-score.

For AGGTAGTG, the binding signal came to 0.2489 ± 0.00187 E-score.

For ACCCCTAG, the binding signal was determined as 0.208 ± 0.00908 E-score.

Regarding ACTCCAAG, the binding signal stood at 0.2 ± 0.00662 E-score.

With CACCAGAC, the binding signal was 0.338 ± 0.00569 E-score.

Turning to TGTTGAAA, the binding signal is 0.219 ± 0.0411 E-score.

For the sequence CACAGCCG, the binding signal came out at 0.208 ± 0.0273 E-score.

On to CACGGTGA, for which the binding signal came out at 0.221 ± 0.0367 E-score.

CACGACCA: the binding signal worked out at 0.227 ± 0.0193 E-score.

Turning to GTGTCCCA, the binding signal came out at 0.442 ± 0.019 E-score.

For the sequence GGGTTATA, the binding signal was found to be 0.2303 ± 0.000672 E-score.

Consider GAGTCACC, for which the binding signal amounted to 0.157 ± 0.0094 E-score.

On to ACCGGTGC, for which the binding signal was 0.238 ± 0.0365 E-score.

Regarding GGGATCCC, the binding signal turned out to be 0.31 ± 0.0322 E-score.

Regarding CGGGTAAC, the binding signal was found to be 0.2 ± 0.000757 E-score.

In the case of ACTATGTG, the binding signal was determined as 0.17 ± 0.0249 E-score.

For the sequence CACGTGGA, the binding signal came out at 0.243 E-score.

Take CACGGAAA: the binding signal was 0.188 ± 0.0559 E-score.

With GTGTTCGA, the binding signal stood at 0.409 ± 0.0112 E-score.

For GGGGTATA, the binding signal was 0.274 ± 0.0131 E-score.

Consider ACACACAT, for which the binding signal amounted to 0.201 ± 0.0773 E-score.

For the sequence CACACTTC, the binding signal came to 0.205 ± 0.0263 E-score.

As to AGGTGCGG, the binding signal turned out to be 0.187 ± 0.0153 E-score.
